Experimental data from PubChem BioAssay (NCATS).
Results filed as inconclusive are left out. Where a call stands in place of a potency, no number is given. A number with no mark means an inactive call. Active and inactive are the calls of the source. Unless noted, calls follow the shape of the dose curve; as a rule, active = well fitted curve in the direction sought with a large enough effect; inconclusive = small, poorly fitted or top-dose-only effect, or another doubt; inactive = no such curve, though single readings can be large; an effect the other way counts as inactive or inconclusive.

Assays:
[1] = NCATS anti-infectives library activity on HEK293 viability as a counter-qHTS vs the C. elegans viability qHTS (AID 1745854);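 also: potency is read from the fitted curve at half-maximal effect; HEK293 cells exposed to compounds for 24 hr before the viability read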
Procedure, shortened: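 Compounds were acoustically plated (several concentrations, 1:5, final up to 41.7 uM), then 1500 HEK293 cells added per well and incubated 24 hr at 37C, 5% CO2. CellTiter-Glo was added and luminescence read after 10 min.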

[2] = NCATS anti-infectives library activity on the primary C. elegans qHTS viability assay (AID 1745855; calls by dose curve; also: potency is read from the fitted curve at half-maximal effect)
Procedure, shortened: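 Viability read-out is GFP fluorescence of PE254-GFP-FLuc C. elegans, measured by laser cytometry (488 nm) at day 0, 3 and 7. Ten L1 worms per well were incubated 7 days at 21 °C with compounds and bacterial capsules in S medium.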

[3] = target: M-phase phosphoprotein 8 (Homo sapiens) (UniProt Q99549); assay: qHTS Validation Assay for Inhibitors for MPP8 Chromodomain Interactions with Methylated Histone Tails (AID 488949); also: potency is read from the fitted curve at half-maximal effect; nearly all actives have a fitted effect of over 55% in size
Procedure, shortened: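 50 nM MPP8 + 50 nM b-H3K9me3 peptide, PBS pH 7.4/0.01% Tween-20, 30 min RT; + cpd 30 min RT; + AlphaScreen donor/Ni-chelate acceptor beads 10 ug/mL final, 30 min dark; luminescence read.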

[4] = target: Cytochrome P450 2D6 (Homo sapiens) (UniProt P10635); assay: qHTS for inhibitors of CYP2D6 against the NCATS DSHEA and TCM libraries (AID 1919972); also: potency is read from the fitted curve at half-maximal effect
Procedure, shortened: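 Luminescent P450-Glo read-out of CYP2D6 turnover of a luciferin substrate after NADPH-driven reaction of 30-45 min at room temperature. Compounds were first preincubated 15 min with enzyme at titrated concentrations; quinidine was the intraplate control.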

[5] = target: Tumor susceptibility gene 101 protein (Homo sapiens) (UniProt Q99816); assay: qHTS Assay for Iinhibitors of HIV-1 Budding by Blocking the Interaction of PTAP/TSG101: Hit Validation (AID 651600); also: potency is read from the fitted curve at half-maximal effect; nearly all actives have a fitted effect of over 70% in size
Procedure, shortened: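 Compounds are added to the Tsg101 binding domain (10 uM final) in pH 7.5 HEPES buffer. FITC-PTAP peptide follows at 50 nM final. After 20 min at r.t., polarized FITC emission is measured.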

[6] = target: Cytochrome P450 2D6 (Homo sapiens) (UniProt P10635); assay: Cytochrome P450 family 2 subfamily D member 6 (CYP2D6) small molecule antagonists: luciferase biochemical (cell-free) qHTS assay (AID 1645840; active = well fitted curve in the direction sought with a large enough effect in the repeat runs; an effect the other way counts as inactive or inconclusive; also: potency is read from the fitted curve at half-maximal effect; nearly all actives have a fitted effect of over 55% in size)
Procedure, shortened: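 P450-Glo luminescent screen: recombinant CYP2D6 enzyme–proluciferin substrate mix preincubated with compound 10 min at room temperature, then NADPH regeneration added for 1 h at room temperature. Detection reagent added for 20 min; luciferin light read as relative luminescence units.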

[7] = target: Cytochrome P450 3A4 (Homo sapiens) (UniProt P08684); assay: Cytochrome P450 family 3 subfamily A member 4 (CYP3A4) small molecule antagonists: luciferase qHTS assay (AID 1645841; active = well fitted curve in the direction sought with a large enough effect in the repeat runs; an effect the other way counts as inactive or inconclusive; also: nearly all actives have a fitted effect of over 45% in size)
Procedure, shortened: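 P450-Glo CYP3A4 enzyme with proluciferin substrate preincubated 10 min with compound at room temperature, then NADPH regeneration 1 h. Luciferin detection reagent added for 20 min; luminescence recorded. Ketoconazole positive control.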

[8] = target: Cytochrome P450 2C9 (Homo sapiens) (UniProt P11712); assay: Cytochrome P450 family 2 subfamily C member 9 (CYP2C9) small molecule antagonists: luciferase biochemical (cell-free) qHTS assay (AID 1645842; active = well fitted curve in the direction sought with a large enough effect in the repeat runs; an effect the other way counts as inactive or inconclusive; also: nearly all actives have a fitted effect of over 55% in size)
Procedure, shortened: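 Luminescence, after 20 min with luciferin detection reagent, reflected CYP2C9 turnover during a 1 h NADPH-driven reaction at 37C. Enzyme-substrate mix contained 0.4% bovine serum albumin and was preincubated with compound 10 min at room temperature.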

[9] = target: Dual specificity protein kinase CLK4 (Homo sapiens) (UniProt Q9HAZ1); assay: qHTS Assay for Inhibitors of CDC-like Kinase 4 (Kinase-Glo Assay) (AID 1770); also: nearly all actives have a fitted effect of over 65% in size
Procedure, shortened: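 Substrate mix (RS peptide 100 uM, ATP 1 uM) dispensed, compound pinned in, then Clk4 added to 25 nM final. Incubated 4.5 h at RT; Kinase-Glo reagent added, luminescence read after 5 min.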

[10] = target: Dual specificity protein kinase CLK4 (Homo sapiens) (UniProt Q9HAZ1); assay: qHTS Assay for Inhibitors of CDC-like Kinase 4 (ADP-Glo Assay) (AID 1771); also: nearly all actives have a fitted effect of over 70% in size
Procedure, shortened: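 Luminescence from ADP-Glo reports ADP produced by 25 nM Clk4 acting on 100 uM RS repeat peptide with 1 uM ATP over 1 hr at room temperature; residual ATP is depleted before ADP is converted to ATP for detection.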

[11] = target: Dual specificity protein kinase CLK4 (Homo sapiens) (UniProt Q9HAZ1); assay: qHTS Assay for Inhibitors of CDC-like Kinase 4 (ADP-FP Assay) (AID 1795);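 also: recombinant human CLK4 phosphorylating RS repeat peptide at 1 µM ATP; nearly all actives have a fitted effect of over 60% in size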
Procedure, shortened: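 Clk4 6.25 nM; RS peptide 100 uM; ATP 1 uM; 25 mM Tris pH 7.5, 10 mM MgCl2; 1 h reaction. ADP detected via antibody/orange tracer FP displacement; TG003 positive control.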

[12] = target: Muscarinic acetylcholine receptor M1 (Rattus norvegicus) (UniProt P08482); assay: qHTS Assay for Antagonists of Acetylcholine Muscarinic M1 Receptor: Measurement of IP-One Response (AID 944); also: potency is read from the fitted curve at half-maximal effect; nearly all actives have a fitted effect of over 75% in size
Procedure, shortened: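 M1-CHO (rat), 2000 cells/well, overnight recovery; cpd 10 min; carbachol EC80 (200 nM), 30 min, HEPES buffer + 50 mM LiCl pH 7.4; IP-One HTRF, Ex 337, Em 620/665 nm.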

[13] = target: Rap guanine nucleotide exchange factor 3 (Homo sapiens) (UniProt O95398); assay: Counterscreen qHTS for antagonist of cAMP-regulated guanine nucleotide exchange factor 3 (EPAC1) (AID 1645888);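 also: fluorescence loss as bound BODIPY-GDP is released from Rap1B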
Procedure, shortened: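 Rap1B–BODIPY-GDP (250 nM) with 50 uM GDP; compounds pin-transferred to 9.74 nM–152 uM final (activator) or from 7.32 nM upwards (inhibitor). Fluorescence Ex/Em 480/540 nm read at 5 and 30 min, then after adding cAMP or buffer, at room temperature.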

[14] = target: Glutathione peroxidase 1 (Homo sapiens) (UniProt P07203); assay: Primary qHTS Assay for Inhibitors of Recombinant Selenoprotein Glutathione Peroxidase 1 (GPX1) (AID 1845191); also: nearly all actives have a fitted effect of over 65% in size
Procedure, shortened: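 GR-coupled assay: compounds preincubated 30 min at room temperature with GPX1, then reaction started with CHP; final 10 nM GPX1, 1 mM GSH, 0.5 mM CHP, 0.5 mM NADPH, 100 nM GR, 0.01% BSA, pH 7.5 Tris buffer. NADPH fluorescence (340/450 nm) read at 0 and 15 min.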

[15] = target: Phospholipid hydroperoxide glutathione peroxidase GPX4 (Homo sapiens) (UniProt P36969); assay: Primary qHTS Assay for Inhibitors of Recombinant Selenoprotein Glutathione Peroxidase 4 (GPX4) (AID 1845192); also: nearly all actives have a fitted effect of over 65% in size
Procedure, shortened: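 GR-coupled assay: recombinant GPX4 preincubated 30 min with compound at room temperature; final 200 nM GPX4, 1 mM GSH, 0.5 mM cumene hydroperoxide, 0.5 mM NADPH, 100 nM GR, 0.01% BSA, pH 7.5 Tris. NADPH fluorescence (340/450 nm) read at 0 and 15 min.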

[16] = target: Nuclear receptor subfamily 1 group I member 3 (Homo sapiens) (UniProt Q14994); assay: Primary qHTS for agonist of constitutive androstane receptor (CAR) against the NCATS DSHEA and TCM libraries (AID 1794839); settings: Potency: CAR antagonist co-added at 0.75 µM unless noted;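 also: HepG2 cells expressing human CAR with a CYP2B6 reporter plus PK11195 antagonist; luciferase reporter luminescence read with ONE-Glo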
Procedure, shortened: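 qHTS, agonist mode: HepG2-CYP2B6-hCAR, 2,500 cells/well, 5 h attach; cpds + PK11195 0.75 µM final; 24 h, 37 °C, 5% CO2. Readouts: CellTiter-Fluor (405/540 nm), then ONE-Glo luminescence.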

[17] = KB-8-5-11 P-gp reporter qHTS against the NCATS DSHEA and TCM libraries (AID 1919977)
Procedure, shortened: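 KB-8-5-11, 500 cells/well, DMEM/10% FBS without colchicine; 4 h attach; cpd titrations, 72 h, 37C/5% CO2; CellTiter-Glo, 30 min RT, luminescence.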

7G8 = assay: qHTS profiling for inhibitors of Plasmodium falciparum proliferation (AID 504749); also: nearly all actives have a fitted effect of over 60% in size; settings: P. falciparum in erythrocytes, SYBR Green DNA, 72 h; series mostly up to 12.8 µM
Procedure, shortened: (§1)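 P. falciparum-infected erythrocytes (0.3% parasitemia, 2.5% hematocrit) incubated with compound 72 h at 37 C, 5% CO2. Parasite DNA detected by SYBR Green after lysis, overnight at room temperature; normalised to 0.29 uM artemisinin and DMSO.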

CP268 = assay: as above; settings: P. falciparum in erythrocytes, SYBR Green DNA, 72 h; series mostly up to 28.7 µM
Procedure, shortened: as §1

CP291 = assay: as above; settings: P. falciparum in erythrocytes, SYBR Green DNA, 72 h; series mostly up to 28.7 µM
Procedure, shortened: as §1

Chain of Dual specificity protein kinase CLK4 (Homo sapiens) (Q9HAZ1 whole entry, looked up): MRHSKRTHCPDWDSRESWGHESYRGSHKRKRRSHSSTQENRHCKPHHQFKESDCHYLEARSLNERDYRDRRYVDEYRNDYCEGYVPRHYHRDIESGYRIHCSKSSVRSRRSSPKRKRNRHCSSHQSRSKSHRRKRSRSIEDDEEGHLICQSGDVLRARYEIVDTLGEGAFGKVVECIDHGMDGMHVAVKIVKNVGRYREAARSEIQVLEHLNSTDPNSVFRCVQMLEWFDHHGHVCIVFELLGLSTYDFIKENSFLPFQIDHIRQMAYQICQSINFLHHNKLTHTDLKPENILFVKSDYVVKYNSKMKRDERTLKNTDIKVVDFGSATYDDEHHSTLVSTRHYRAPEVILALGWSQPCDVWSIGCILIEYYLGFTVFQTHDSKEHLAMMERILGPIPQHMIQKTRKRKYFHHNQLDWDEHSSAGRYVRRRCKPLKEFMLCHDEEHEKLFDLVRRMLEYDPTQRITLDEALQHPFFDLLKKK
Chain of Cytochrome P450 2D6 (Homo sapiens) (P10635 whole entry, looked up): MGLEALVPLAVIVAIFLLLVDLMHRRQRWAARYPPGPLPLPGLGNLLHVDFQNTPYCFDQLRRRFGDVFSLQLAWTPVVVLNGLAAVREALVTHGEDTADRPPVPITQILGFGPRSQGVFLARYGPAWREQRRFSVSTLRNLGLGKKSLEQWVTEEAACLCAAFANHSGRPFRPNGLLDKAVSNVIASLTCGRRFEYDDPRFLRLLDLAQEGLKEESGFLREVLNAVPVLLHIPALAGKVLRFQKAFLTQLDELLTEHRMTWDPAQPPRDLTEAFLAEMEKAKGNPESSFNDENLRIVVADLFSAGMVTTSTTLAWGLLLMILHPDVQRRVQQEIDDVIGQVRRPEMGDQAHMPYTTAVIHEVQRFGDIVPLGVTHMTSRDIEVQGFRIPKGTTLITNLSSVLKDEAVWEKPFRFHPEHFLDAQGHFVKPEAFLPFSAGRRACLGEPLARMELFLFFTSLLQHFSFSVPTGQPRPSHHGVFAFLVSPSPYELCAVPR
Chain of Tumor susceptibility gene 101 protein (Homo sapiens) (Q99816 whole entry, looked up, the tested form may be a part): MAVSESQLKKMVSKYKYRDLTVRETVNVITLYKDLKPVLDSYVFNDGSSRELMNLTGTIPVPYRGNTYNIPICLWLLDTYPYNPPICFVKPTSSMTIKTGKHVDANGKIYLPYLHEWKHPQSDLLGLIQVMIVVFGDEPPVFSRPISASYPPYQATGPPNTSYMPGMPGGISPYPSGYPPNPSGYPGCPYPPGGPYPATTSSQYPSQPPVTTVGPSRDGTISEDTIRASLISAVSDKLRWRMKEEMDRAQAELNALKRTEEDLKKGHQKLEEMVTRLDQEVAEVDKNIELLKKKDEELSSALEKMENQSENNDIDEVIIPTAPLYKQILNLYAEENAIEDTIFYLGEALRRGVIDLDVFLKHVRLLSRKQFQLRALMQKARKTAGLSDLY
Chain of Glutathione peroxidase 1 (Homo sapiens) (P07203 whole entry, looked up): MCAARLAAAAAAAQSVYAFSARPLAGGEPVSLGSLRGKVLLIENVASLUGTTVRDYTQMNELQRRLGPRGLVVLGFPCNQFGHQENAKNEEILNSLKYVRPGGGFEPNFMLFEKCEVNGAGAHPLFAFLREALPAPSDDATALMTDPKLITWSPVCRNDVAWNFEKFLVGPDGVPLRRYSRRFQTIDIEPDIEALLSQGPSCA
Chain of Cytochrome P450 2C9 (Homo sapiens) (P11712 whole entry, looked up): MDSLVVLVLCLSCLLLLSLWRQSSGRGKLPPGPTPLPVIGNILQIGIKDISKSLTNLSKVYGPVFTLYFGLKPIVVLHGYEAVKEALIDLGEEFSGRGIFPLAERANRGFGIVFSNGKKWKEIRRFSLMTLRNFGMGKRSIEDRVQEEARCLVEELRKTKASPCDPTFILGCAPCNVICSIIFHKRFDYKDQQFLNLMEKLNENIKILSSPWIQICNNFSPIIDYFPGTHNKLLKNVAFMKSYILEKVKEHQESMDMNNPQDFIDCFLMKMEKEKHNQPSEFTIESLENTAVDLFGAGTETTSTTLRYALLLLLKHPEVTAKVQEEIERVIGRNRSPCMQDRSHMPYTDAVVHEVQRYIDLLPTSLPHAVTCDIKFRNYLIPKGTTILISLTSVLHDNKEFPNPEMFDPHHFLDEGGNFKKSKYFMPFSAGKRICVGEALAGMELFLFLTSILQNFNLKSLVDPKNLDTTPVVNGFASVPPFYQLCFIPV
Chain of Phospholipid hydroperoxide glutathione peroxidase GPX4 (Homo sapiens) (P36969 whole entry, looked up): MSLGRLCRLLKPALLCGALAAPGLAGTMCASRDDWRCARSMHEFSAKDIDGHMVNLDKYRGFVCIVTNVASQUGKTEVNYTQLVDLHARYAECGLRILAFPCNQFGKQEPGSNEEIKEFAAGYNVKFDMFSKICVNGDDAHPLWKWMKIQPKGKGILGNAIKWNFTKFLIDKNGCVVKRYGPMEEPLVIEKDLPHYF
Chain of Cytochrome P450 3A4 (Homo sapiens) (P08684 whole entry, looked up): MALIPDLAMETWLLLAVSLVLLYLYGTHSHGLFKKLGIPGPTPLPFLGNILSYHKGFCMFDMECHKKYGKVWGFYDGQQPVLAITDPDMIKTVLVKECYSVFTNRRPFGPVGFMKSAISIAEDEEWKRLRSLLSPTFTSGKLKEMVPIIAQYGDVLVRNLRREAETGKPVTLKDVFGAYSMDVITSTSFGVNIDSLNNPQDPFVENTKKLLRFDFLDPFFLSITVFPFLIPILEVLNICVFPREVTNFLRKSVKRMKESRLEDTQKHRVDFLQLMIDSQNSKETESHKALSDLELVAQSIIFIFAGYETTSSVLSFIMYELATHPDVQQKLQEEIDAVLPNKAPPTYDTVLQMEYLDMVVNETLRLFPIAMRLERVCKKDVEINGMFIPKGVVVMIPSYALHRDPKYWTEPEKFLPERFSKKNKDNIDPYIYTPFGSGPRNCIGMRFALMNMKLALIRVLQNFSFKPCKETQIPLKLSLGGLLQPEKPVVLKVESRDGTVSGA
Chain of Nuclear receptor subfamily 1 group I member 3 (Homo sapiens) (Q14994 whole entry, looked up): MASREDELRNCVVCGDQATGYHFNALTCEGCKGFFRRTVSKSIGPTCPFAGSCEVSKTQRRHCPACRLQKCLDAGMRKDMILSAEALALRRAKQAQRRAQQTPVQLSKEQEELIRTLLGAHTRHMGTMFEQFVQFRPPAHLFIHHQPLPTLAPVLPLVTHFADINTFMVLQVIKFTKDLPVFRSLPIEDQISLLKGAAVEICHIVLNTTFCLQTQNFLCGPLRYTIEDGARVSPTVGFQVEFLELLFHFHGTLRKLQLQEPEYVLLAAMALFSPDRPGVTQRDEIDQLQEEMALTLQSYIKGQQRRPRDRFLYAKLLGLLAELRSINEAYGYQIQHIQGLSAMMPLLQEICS
Chain of Rap guanine nucleotide exchange factor 3 (Homo sapiens) (O95398 whole entry, looked up): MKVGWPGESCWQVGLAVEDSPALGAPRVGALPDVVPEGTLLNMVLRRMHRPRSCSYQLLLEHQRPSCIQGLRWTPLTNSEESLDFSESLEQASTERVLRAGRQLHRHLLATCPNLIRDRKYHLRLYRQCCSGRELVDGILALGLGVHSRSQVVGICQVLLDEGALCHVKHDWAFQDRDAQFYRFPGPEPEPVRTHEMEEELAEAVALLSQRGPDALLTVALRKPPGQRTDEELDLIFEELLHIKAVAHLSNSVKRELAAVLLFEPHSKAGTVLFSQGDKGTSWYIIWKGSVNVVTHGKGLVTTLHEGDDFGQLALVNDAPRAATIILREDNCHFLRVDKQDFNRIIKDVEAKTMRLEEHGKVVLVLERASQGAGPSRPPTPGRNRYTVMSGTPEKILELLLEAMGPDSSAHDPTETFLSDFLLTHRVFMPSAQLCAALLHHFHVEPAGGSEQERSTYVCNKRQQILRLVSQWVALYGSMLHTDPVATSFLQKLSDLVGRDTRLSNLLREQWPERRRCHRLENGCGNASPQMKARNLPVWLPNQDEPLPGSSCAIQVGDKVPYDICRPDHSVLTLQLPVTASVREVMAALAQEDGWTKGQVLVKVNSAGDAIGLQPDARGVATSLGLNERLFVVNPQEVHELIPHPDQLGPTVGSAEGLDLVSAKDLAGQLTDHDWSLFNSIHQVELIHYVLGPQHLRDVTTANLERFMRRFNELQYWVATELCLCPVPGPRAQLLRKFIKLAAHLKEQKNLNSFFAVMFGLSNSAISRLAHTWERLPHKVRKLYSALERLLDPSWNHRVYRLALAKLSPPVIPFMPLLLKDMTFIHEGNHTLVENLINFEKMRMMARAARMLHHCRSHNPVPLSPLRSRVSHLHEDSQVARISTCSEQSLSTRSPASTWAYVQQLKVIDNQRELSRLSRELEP
Chain of M-phase phosphoprotein 8 (Homo sapiens) (Q99549 whole entry, looked up): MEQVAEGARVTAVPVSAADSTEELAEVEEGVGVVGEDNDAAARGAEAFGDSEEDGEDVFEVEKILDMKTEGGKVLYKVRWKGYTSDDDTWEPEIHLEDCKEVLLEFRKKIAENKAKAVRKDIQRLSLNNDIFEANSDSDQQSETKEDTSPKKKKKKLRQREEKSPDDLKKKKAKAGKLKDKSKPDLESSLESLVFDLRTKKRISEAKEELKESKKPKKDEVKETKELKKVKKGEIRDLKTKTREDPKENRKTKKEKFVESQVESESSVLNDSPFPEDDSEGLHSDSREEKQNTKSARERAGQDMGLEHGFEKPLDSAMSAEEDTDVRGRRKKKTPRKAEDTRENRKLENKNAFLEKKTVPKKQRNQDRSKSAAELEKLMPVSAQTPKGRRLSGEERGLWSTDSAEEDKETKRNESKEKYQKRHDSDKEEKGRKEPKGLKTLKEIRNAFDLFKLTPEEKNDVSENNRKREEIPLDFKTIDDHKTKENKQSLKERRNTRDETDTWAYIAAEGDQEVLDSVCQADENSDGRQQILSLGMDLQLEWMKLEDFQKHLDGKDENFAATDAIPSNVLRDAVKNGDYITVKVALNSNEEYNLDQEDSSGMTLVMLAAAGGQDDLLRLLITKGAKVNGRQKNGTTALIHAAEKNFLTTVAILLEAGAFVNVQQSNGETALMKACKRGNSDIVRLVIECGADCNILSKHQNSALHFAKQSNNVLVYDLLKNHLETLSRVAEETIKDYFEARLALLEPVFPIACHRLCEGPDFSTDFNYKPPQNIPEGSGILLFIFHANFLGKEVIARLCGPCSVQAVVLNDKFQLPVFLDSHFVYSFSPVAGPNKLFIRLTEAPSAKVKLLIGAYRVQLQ

COC(=O)[C@]1(C)CC[C@]2(C)CC[C@]3(C)C4=CC=C5C(=CC(=O)C(O)=C5C)[C@]4(C)CC[C@@]3(C)[C@@H]2C1
Potency [1]: 1.12 µM (active)
Potency [2]: 9.16 µM (active)

C=CCN1CCc2cccc3c2C1Cc1ccc(O)c(O)c1-3 (stereo not given)
Potency [3]: 6.31 µM (active)

COc1cc2c(cc1O)CC1c3c(cc(O)c(OC)c3-2)CCN1C (stereo not given)
Potency [4]: 11.2 µM (active)

CC1=NCCc2c1[nH]c1cc(O)ccc21
Potency [5]: 3.26 µM (active)
Potency [6]: 12 µM (active)
outcome [7]: inactive
Potency [8]: inactive

CN1CCN(c2ncc3ncc(=O)n(C)c3n2)CC1
outcome [9]: inactive
outcome [10]: inactive
outcome [11]: inactive

O=C(OC1CCN(CCCl)CC1)C(c1ccccc1)c1ccccc1
Potency [12]: 0.562 µM (active)
activity change, negative = inhibition [13]: -43.6% [at 30.8 µM]

O=C(O)C1=CCCN(CCOC(c2ccc(C(F)(F)F)cc2)c2ccc(C(F)(F)F)cc2)C1
Potency [14]: inactive
Potency [15]: inactive

COc1ccc2c(c1O)-c1c(OC)c(OC)cc3c1[C@H](C2)N(C)CC3
Potency [16]: inactive
Potency [17]: inactive

C[N+]1([O-])[C@@H]2CC(OC(=O)[C@@H](CO)c3ccccc3)C[C@@H]1[C@H]1O[C@H]12 (stereo not given in full)
Potency (7G8): inactive
Potency (CP268): inactive
Potency (CP291): inactive
